Measured values as given in the supplement of paper PMC10849652.
About 8,800 targets were measured; listed, in parts, are those with a hit and a random draw of the rest. About 0.5% of all pairs of compound and target were hits.

Each target was assayed with O=C1NC(=O)C(c2cnc3ccccn23)=C1c1cn2c3c(cc(F)cc13)CN(C(=O)N1CCCCC1)CC2 (assay: log2 fold change, soluble protein after heating vs DMSO (PISA); higher = thermal stabilisation; K562 lysate, 10 uM; active = over 0.2 and 3.5 SD of the protein, either way, in both replicates (recomputed)).
Procedure, shortened: (§1)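 A 30 min treatment with 10 μM compound was applied to crude K562 extract at 1 mg/mL protein in PBS pH 7.4 with 1 mM MgCl2. Heating for 3 min spanned 48°C-58°C, after which aliquots were pooled, adjusted to 0.5% NP-40 at 4°C and spun at 21,000xg for 90 min. TMTpro 16plex LC-MS/MS of the supernatant, with channel sums equalised, gave values recorded as log-two fold change in thermal stability against solvent controls, from duplicates.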

Sequence of UniProt Q9BUK0 (Q9BUK0 whole entry, looked up): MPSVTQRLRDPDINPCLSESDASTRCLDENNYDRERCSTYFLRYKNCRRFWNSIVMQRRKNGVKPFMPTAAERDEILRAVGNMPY
Sequence of UniProt O76039 (O76039 whole entry, looked up): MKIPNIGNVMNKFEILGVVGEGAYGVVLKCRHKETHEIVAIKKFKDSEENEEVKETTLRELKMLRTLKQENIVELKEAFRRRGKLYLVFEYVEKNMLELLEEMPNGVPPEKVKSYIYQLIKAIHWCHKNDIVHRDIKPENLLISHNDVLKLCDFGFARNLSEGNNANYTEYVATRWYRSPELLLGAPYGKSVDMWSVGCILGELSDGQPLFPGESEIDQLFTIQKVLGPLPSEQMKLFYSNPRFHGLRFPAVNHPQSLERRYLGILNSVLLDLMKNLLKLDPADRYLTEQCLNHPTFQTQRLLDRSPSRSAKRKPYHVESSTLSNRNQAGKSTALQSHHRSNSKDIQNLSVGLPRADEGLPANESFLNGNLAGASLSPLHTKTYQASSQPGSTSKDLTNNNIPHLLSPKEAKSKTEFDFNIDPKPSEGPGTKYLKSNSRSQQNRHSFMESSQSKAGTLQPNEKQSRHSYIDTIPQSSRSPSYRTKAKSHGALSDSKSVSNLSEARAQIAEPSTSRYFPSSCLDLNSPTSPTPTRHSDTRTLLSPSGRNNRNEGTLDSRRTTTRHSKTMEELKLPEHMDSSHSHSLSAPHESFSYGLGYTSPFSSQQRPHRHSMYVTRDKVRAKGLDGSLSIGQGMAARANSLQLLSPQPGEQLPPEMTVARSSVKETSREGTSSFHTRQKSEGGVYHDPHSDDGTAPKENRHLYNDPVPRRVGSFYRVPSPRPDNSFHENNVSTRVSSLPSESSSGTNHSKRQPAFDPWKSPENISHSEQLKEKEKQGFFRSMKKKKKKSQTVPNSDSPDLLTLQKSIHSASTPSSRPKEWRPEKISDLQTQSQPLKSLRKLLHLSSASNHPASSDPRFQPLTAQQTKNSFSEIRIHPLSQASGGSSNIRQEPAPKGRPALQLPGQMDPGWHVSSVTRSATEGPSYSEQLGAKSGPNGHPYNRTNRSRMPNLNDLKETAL
Sequence of UniProt Q9C0D2 (Q9C0D2 whole entry, looked up): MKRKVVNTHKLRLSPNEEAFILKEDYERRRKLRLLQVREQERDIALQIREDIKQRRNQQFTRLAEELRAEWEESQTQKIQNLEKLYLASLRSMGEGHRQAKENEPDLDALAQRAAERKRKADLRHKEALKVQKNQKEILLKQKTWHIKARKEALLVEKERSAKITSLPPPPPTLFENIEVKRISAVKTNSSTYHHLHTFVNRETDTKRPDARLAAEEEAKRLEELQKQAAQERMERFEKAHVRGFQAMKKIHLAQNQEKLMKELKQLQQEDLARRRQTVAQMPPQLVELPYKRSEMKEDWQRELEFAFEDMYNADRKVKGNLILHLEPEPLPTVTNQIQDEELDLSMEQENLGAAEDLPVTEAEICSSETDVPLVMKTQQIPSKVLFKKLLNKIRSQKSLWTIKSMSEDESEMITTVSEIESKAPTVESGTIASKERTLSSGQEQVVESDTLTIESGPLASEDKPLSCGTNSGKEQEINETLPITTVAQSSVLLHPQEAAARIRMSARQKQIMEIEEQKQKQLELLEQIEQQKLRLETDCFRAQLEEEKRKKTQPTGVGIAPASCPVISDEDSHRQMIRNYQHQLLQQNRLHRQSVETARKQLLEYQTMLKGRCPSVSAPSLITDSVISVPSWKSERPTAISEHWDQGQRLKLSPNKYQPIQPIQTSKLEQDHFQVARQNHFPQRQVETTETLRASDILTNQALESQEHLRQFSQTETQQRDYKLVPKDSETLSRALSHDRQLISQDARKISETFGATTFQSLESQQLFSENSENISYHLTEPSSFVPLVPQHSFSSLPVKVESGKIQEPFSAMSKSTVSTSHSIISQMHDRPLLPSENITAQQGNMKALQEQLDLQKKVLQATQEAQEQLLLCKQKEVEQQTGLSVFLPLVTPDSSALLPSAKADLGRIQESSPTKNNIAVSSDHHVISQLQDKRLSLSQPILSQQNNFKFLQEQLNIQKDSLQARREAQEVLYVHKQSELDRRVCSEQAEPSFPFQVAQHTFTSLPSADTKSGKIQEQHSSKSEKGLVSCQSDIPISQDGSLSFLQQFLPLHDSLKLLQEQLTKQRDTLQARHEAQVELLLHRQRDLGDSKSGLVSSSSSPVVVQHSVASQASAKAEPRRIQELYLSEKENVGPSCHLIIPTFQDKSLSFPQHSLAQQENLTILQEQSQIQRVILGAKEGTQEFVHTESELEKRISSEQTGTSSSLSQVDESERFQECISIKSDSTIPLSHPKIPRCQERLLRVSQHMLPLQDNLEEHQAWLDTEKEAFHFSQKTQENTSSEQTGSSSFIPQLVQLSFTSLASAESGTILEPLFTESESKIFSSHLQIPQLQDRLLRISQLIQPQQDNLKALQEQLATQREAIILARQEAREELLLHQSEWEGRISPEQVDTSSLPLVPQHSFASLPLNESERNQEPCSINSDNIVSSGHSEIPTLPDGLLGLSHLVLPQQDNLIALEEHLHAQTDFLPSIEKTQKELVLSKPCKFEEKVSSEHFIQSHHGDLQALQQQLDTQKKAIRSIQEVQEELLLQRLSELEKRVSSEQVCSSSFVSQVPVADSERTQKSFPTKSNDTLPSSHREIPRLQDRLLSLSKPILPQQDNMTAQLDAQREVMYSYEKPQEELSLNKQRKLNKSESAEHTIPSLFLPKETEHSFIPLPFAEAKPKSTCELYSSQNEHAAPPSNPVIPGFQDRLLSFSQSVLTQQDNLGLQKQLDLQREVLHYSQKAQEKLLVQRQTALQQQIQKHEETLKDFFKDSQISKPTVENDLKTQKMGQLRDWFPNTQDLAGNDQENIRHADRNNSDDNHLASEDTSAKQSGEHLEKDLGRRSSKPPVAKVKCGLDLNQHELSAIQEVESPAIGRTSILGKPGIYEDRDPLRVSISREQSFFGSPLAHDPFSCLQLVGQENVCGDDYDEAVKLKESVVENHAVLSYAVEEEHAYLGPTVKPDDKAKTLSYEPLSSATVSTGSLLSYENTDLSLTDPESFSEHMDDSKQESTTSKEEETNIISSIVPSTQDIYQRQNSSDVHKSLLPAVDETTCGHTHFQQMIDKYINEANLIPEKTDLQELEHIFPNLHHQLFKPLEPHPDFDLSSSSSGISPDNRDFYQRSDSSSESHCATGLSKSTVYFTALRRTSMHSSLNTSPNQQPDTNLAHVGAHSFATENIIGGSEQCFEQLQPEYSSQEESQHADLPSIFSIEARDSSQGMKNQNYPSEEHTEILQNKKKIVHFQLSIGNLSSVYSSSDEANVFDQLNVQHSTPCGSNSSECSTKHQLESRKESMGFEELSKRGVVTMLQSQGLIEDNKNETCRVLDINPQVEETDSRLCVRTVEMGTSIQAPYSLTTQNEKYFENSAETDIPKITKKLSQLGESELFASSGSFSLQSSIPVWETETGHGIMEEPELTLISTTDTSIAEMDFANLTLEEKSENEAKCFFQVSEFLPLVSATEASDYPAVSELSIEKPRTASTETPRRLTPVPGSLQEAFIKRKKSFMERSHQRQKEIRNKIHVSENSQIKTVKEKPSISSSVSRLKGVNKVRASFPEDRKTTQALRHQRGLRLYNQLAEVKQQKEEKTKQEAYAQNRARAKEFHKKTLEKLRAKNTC
Sequence of UniProt P55210 (P55210 whole entry, looked up): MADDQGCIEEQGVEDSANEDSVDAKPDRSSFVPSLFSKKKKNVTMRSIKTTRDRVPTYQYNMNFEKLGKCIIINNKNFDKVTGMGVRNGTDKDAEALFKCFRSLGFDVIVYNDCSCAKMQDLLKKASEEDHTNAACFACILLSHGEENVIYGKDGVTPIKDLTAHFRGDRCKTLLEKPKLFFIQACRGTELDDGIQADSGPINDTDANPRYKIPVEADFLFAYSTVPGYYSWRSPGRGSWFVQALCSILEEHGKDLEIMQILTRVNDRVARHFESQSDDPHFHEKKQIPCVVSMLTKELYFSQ
Sequence of UniProt Q9NSG2 (Q9NSG2 whole entry, looked up): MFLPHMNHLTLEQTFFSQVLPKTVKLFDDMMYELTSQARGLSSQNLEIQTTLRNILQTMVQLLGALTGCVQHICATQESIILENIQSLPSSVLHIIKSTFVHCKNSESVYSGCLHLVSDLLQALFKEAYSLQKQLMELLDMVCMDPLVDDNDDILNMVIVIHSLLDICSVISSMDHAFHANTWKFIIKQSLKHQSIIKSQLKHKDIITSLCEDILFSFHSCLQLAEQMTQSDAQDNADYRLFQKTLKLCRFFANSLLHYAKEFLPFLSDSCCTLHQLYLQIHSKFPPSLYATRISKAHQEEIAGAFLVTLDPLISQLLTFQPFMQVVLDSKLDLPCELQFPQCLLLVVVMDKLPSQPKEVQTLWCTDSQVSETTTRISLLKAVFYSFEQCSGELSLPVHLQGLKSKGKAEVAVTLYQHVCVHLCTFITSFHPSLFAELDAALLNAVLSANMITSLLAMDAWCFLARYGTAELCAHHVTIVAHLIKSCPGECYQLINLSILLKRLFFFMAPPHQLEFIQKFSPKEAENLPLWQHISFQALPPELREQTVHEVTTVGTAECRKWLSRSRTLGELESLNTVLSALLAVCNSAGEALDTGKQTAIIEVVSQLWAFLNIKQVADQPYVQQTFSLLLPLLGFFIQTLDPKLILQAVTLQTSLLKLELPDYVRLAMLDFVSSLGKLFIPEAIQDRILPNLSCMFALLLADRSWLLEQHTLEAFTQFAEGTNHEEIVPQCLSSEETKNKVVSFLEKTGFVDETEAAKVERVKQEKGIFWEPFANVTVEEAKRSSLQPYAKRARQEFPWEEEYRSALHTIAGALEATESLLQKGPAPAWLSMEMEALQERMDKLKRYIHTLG
Sequence of UniProt Q7Z7K6 (Q7Z7K6 whole entry, looked up): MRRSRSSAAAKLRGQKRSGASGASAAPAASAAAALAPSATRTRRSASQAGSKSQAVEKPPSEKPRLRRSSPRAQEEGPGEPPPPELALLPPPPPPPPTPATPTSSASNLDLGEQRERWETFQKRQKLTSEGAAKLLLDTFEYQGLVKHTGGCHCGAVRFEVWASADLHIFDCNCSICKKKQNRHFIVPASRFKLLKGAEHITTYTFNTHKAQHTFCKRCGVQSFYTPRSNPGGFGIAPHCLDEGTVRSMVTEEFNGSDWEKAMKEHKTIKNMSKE

log2 fold change, inactive:
CHCHD7 isoform 4 (UniProt Q9BUK0) -0.066
CDC25A (UniProt P30304) -0.172
CDKL5 (UniProt O76039) 0.011
BICRA (UniProt Q9NZM4) -0.076
BAG4 (UniProt O95429) -0.025
ATG10 (UniProt Q9H0Y0) -0.023
BNIP3 (UniProt Q12983) -0.048
C3AR1 (UniProt Q16581) -0.013
CDAN1 (UniProt H3BPZ6) 0.006
CCDC130 (UniProt P13994) -0.306
CEP57L1 (UniProt Q8IYX8) -0.044
CAPNS1 (UniProt P04632) -0.039
ATG4B (UniProt Q9Y4P1) -0.014
C9orf72 (UniProt Q96LT7) -0.015
ATP5PF isoform 2 (UniProt P18859) 0.053
C8orf88 (UniProt P0DMB2) 0.024
BUD13 (UniProt Q9BRD0) 0.036
B3GALT6 (UniProt Q96L58) 0.071
CDK1 (UniProt P06493) -0.055
C15orf39 (UniProt Q6ZRI6) -0.025
ATPSCKMT (UniProt Q6P4H8) 0
CASP7 isoform 3 (UniProt P55210) 0.01
BTK isoform 2 (UniProt Q06187) 0.012
ATE1 (UniProt O95260) 0.028
CENPV (UniProt Q7Z7K6) 0.039
C1orf112 (UniProt Q9NSG2) 0.003
ATG4D (UniProt Q86TL0) 0.117
CCND3 (UniProt P30281) 0.086
CDC14A isoform 2 (UniProt Q9UNH5) -0.11
CDK11A (UniProt Q9UQ88) -0.012
CEP295 isoform 3 (UniProt Q9C0D2) -0.076

What follows are targets tested with c1cn2cc(-c3ccc4cn[nH]c4c3)nc(Nc3ccc(N4CCOCC4)cc3)c2n1 [entospletinib] in the same assay as above.
Procedure, shortened: as §1

log2 fold change, inactive:
CAD (UniProt H7BZB3) -0.008
CHCHD7 isoform 4 (UniProt Q9BUK0) 0.008
BTRC (UniProt Q9Y297) -0.004
CDKL5 (UniProt O76039) 0.017
BAG4 (UniProt O95429) 0.007
ATG10 (UniProt Q9H0Y0) 0.034
BNIP3 (UniProt Q12983) -0.031
CCDC130 (UniProt P13994) -0.076
CEP57L1 (UniProt Q8IYX8) -0.029
CAPNS1 (UniProt P04632) 0.033
ATG4B (UniProt Q9Y4P1) 0.021
C9orf72 (UniProt Q96LT7) -0.129
ATP5PF isoform 2 (UniProt P18859) -0.003
BRAF, A0A2R8Y8E0 -0.082
BUD13 (UniProt Q9BRD0) -0.046
CDK1 (UniProt P06493) 0.006
C15orf39 (UniProt Q6ZRI6) -0.147
ATPSCKMT (UniProt Q6P4H8) 0.105
CHD4, A0A2R8Y521 -0.313
CASP7 isoform 3 (UniProt P55210) 0.063
CEP128 (UniProt Q6ZU80) -0.081
BTK isoform 2 (UniProt Q06187) 0.3
CENPV (UniProt Q7Z7K6) 0.084
C18orf25 isoform 2 (UniProt Q96B23) 0.038
C1orf112 (UniProt Q9NSG2) -0.037
ATG4D (UniProt Q86TL0) 0.004
CCND3 (UniProt P30281) 0.062
CDCA8 (UniProt Q53HL2) 0.112
CEP295 isoform 3 (UniProt Q9C0D2) 0.087
